From PubChem BioAssay (NCI)
This is part of a sample that, as a whole, favours compounds with a hit. Of some 79,000 tested, about 15% had one in any assay. Values without a mark were called inactive. Rule as the data show it: active = growth inhibition above about 70%; inactive = the rest.

test: NCI Yeast Anticancer Drug Screen. Data for the bub3 strain (AID 167); conditions: S. cerevisiae bub3 mutant strain, at 50.0 µM, active compounds read high
How it was run: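 Compounds were applied to a genetically altered yeast strain carrying a cell-cycle control defect. Growth inhibition was scored against vehicle-treated controls.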

| Compound | growth inhibition |
| --- | --- |
| CC(C)CCNC(=O)CS(=O)(=O)c1ccc(N)cc1 | -23.1% |
| CCCCCCC1N(C(C#N)c2ccccc2)CCCN1C(C#N)c1ccccc1 (stereo not given) | 2.4% |
| NNC(=O)CCCO | 0.4% |
| O=P(O)(c1cc(Cl)cc(Cl)c1)c1cc(Cl)cc(Cl)c1 | -7.1% |
| CC(=O)OC1CN(c2ccccc2)CC(OC(C)=O)CN(c2ccccc2)C1 (stereo not given) | 2.1% |
| CC(C)NCCN | 12.7% |
| Cc1cc(N=Nc2c(O)c3ccccc3[nH]c2=O)ccc1N=Nc1ccc(C(=O)O)cc1 | -14.1% |
| Cc1ccc(S(=O)(=O)NCCC(Cl)(Cl)Cl)cc1 | 38% |
| Cc1ccc(S(=O)(=O)c2ccc(C)cc2C(=O)O)cc1 | -30.2% |
| Cc1ccc(C(=O)Nc2ccc(CP(=O)(O)O)cc2CP(=O)(O)O)cc1N | -14.7% |
| CC(=O)Nc1cc(C)c(C(=O)O)c(C)c1 | -24.9% |
| CCc1c(Cc2[nH]c(C=O)c(C)c2CC)[nH]c(C=O)c1C | 5.45% |
| COc1cc(C2=N/C(=C\c3cccc([N+](=O)[O-])c3)C(=O)O2)cc(OC)c1OC | -0.2% |
| Cc1cccc2c1C(=O)OC2(c1cccc2ccccc12)c1cccc2ccccc12 | 0% |
| CCN(CC)CCOc1ccc(/C=C(\C#N)c2ccc(OCCN(CC)CC)cc2)cc1 | 24.1% |
| O=C1CC(=O)N2C=CC=CC2N1 (stereo not given) | -16.7% |
| S=c1[nH]c2ccccc2n1CCc1ccncc1 | 1.05% |
| C/C(=N/NC(N)=O)C(=O)O | -2.95% |
| CCN1CSC(=S)N(Cc2ccccc2)C1 | 28.2% |
| O=C=Nc1ccc(Cl)c(Cl)c1 | -13.7% |

| Compound | growth inhibition |
| --- | --- |
| CCOC(=O)NC(Nc1cccc(F)c1)(C(F)(F)F)C(F)(F)F | -12.3% |
| CC(=O)Nc1ccc(NC(=O)Nc2cccc(Cl)c2C)cc1 | 17.4% |
| CCN(CC)C1=Nc2ccccc2N(c2ccccc2)C(SC)=C1 | 2.25% |
| O=C(N/N=C\c1ccc(Cl)cc1Cl)c1ccc(F)cc1 | -1.15% |
| Cc1ccc(N=Nc2c(C)nc(N)nc2C)cc1 | 12.1% |
| CCCOC1CC(C)C(O)C(C)C1 (stereo not given) | -1.35% |
| COc1cc(C2C3=C(COC3=O)OC(C)(C)Oc3cc4c(cc32)OCO4)cc(OC)c1O (stereo not given) | -27.1% |
| O=C(O)c1cc(=O)c2[nH]c3ccccc3c2s1 | -22.6% |
| O=C(O)CCCC1(CCCC(=O)O)OCCO1 | -13.8% |
| CC(C)(C)C1CCC2c3c([nH]c4ccccc34)C3C(=O)N(c4ccc(Cl)cc4)C(=O)C3C2C1 (stereo not given) | -25.4% |
| Cc1cc(C)c(C(C=O)c2ccccc2)c(C)c1 (stereo not given) | 6.25% |
| COC(=O)c1cc(Cl)ccc1NC(=O)C1CCCCC1 | 15.2% |
| CCOC(=O)NC(CC)CO (stereo not given) | 5.55% |
| O=C(C(c1ccccc1)C(C(=O)N(Cc1ccccc1)Cc1ccccc1)c1ccccc1)N(Cc1ccccc1)Cc1ccccc1 (stereo not given) | -1.35% |
| CN1C(=O)C(=O)N2c3ccc(Cl)cc3C3(c4ccccc4)N=CC12O3 (stereo not given) | -8.4% |
| Nc1ccc2c(=O)[nH][nH]c2c1 | -25.2% |
| NC(=O)c1cc(Br)ccc1O | -19.4% |
| Cn1nc(C(=O)NN)c(=O)[nH]c1=O | 6.6% |
| OC(CSCc1ccccc1)c1ccccc1 (stereo not given) | -2.2% |
| CC(=O)NC1C(SC(=O)NCCCl)OC(COC(C)=O)C(OC(C)=O)C1OC(C)=O (stereo not given) | -27.3% |
